# According to PubChem BioAssay (NCI):
# This is part of a sample that, as a whole, favours compounds with a hit. Of some 79,000 tested, about 15% had one in any assay. Unmarked numbers belong to inactive results. The source made the active and inactive calls. No stated cut-off is given here; in the data, active means growth inhibition above about 70%; inactive means the rest.
# Columns and labels:
# [1] = NCI Yeast Anticancer Drug Screen. Data for the wt1 strain (AID 149);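 further: 0% = growth of vehicle-treated wt1 cultures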; settings: S. cerevisiae wt1 strain (SPY 50644) growth inhibition, hits give high values
# Summary of the method: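 Each compound is tested on wt1 yeast and the loss of growth versus vehicle gives the inhibition value.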
# [2] = NCI Yeast Anticancer Drug Screen. Data for the rad50EPP+ strain (AID 151);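 further: 0% = growth of vehicle-treated control cultures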; settings: S. cerevisiae rad50 mutant strain, hits give high values
# Summary of the method: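 Strain rad50EPP+; compound exposure; % growth inhibition vs vehicle.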
# [3] = NCI Yeast Anticancer Drug Screen. Data for the mgt1 strain (AID 153); settings: S. cerevisiae mgt1 mutant growth inhibition, hits give high values
# Summary of the method: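 Read-out: yeast growth inhibition vs vehicle control. Strain mgt1, drawn from a panel altered in DNA damage repair or cell cycle control.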
# [4] = NCI Yeast Anticancer Drug Screen. Data for the rad50 strain (AID 155);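 further: 0% = growth of vehicle-only cultures of the same strain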; settings: S. cerevisiae rad50 strain growth inhibition, hits give high values
# Summary of the method: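 Vehicle-treated cultures provide the reference for the growth inhibition reported for compound-exposed, repair-deficient yeast.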
# [5] = NCI Yeast Anticancer Drug Screen. Data for the mec2-1 strain (AID 157); settings: S. cerevisiae mec2-1 strain, hits give high values
# Summary of the method: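 Cells of the genetically defined mec2-1 yeast strain are incubated with test compound. Inhibition of growth is calculated against vehicle-treated controls.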
# [6] = NCI Yeast Anticancer Drug Screen. Data for the rad14 strain (AID 159);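 further: 0% = growth of vehicle-treated control cultures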; settings: S. cerevisiae rad14 strain growth inhibition, hits give high values
# Summary of the method: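 Inhibition of growth is reported for a repair-deficient yeast mutant following compound treatment, calculated relative to cultures that received vehicle.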
# [7] = NCI Yeast Anticancer Drug Screen. Data for the sgs1 mgt1 strain (AID 161);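 further: 0% = growth of cultures given vehicle only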; settings: S. cerevisiae sgs1 mgt1 strain, hits give high values
# Summary of the method: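 Inhibition of yeast growth, normalised to vehicle-treated controls, is reported for a strain bearing genetic alterations in DNA damage repair.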
# [8] = NCI Yeast Anticancer Drug Screen. Data for the CLN2oe strain (AID 163);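 further: 0% = growth of vehicle-only control cultures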; settings: S. cerevisiae CLN2oe strain, hits give high values
# Summary of the method: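 Strain altered in cell-cycle control, incubated with compound; growth compared to solvent-treated controls.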
# [9] = NCI Yeast Anticancer Drug Screen. Data for the cln2 rad14 strain (AID 165);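 further: 0% = growth equal to vehicle treated cultures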; settings: S. cerevisiae cln2 rad14 strain, hits give high values
# Summary of the method: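 The screen exposed genetically defined yeast (cln2 rad14) to test compounds and scored growth inhibition relative to vehicle-treated controls.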
# [10] = NCI Yeast Anticancer Drug Screen. Data for the bub3 strain (AID 167); settings: S. cerevisiae bub3 mutant strain, hits give high values
# Summary of the method: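 Mutant yeast screening strain plus compound; vehicle-treated cultures serve as the 0% inhibition reference.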
# [11] = NCI Yeast Anticancer Drug Screen. Data for the wt2 strain (AID 169); settings: S. cerevisiae wt2 strain growth inhibition, hits give high values
# Summary of the method: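 Steps: yeast strain treated with compound; growth recorded; inhibition calculated relative to cultures given vehicle alone.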
# [12] = NCI Yeast Anticancer Drug Screen. Data for the mlh1 strain (AID 171);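 further: 0% = growth of vehicle-treated control cultures of the same strain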; settings: S. cerevisiae mlh1 strain growth inhibition, hits give high values
# Summary of the method: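 Yeast screen: mutant strain plus compound, growth scored against vehicle control wells.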
# [13] = NCI Yeast Anticancer Drug Screen. Data for the sgs1 strain (AID 173);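 further: 0% = growth of vehicle-only control cultures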; settings: S. cerevisiae sgs1 mutant, hits give high values
# Summary of the method: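 Inhibition of yeast growth served as the measure. The mutant strain was treated with each compound, and growth was normalised to cultures receiving vehicle alone.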
# [14] = NCI Yeast Anticancer Drug Screen. Data for the mlh1 rad18 strain (AID 175); settings: S. cerevisiae mlh1 rad18 strain growth inhibition, hits give high values
# Summary of the method: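 Compound-treated yeast growth, normalised to vehicle controls. Strain bears defined DNA repair mutations.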
# [15] = NCI Yeast Anticancer Drug Screen. Data for the rad18 strain (AID 177); settings: S. cerevisiae rad18 mutant growth inhibition, hits give high values
# Summary of the method: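 Inhibition values reflect reduced yeast growth compared with vehicle-treated controls, using a strain engineered with a DNA damage repair defect.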
# [16] = at 5.0 µM (retest, dose inferred, filed as 0.5)
# [17] = at 50.0 µM (retest, dose inferred, filed as 5.0)
compound,measurement,setting,value
CCC(C)C(=O)OCC(=O)c1ccc(-c2ccccc2)cc1 (stereo not drawn),growth inhibition,[1]; at 1.2 µM,-1%
same,growth inhibition,[1]; at 3.7 µM,-2%
same,growth inhibition,[1]; at 11.0 µM,-2%
same,growth inhibition,[1]; at 33.0 µM,-5%
same,growth inhibition,[1]; at 100.0 µM,-7%
same,growth inhibition,[2]; at 1.2 µM,1%
same,growth inhibition,[2]; at 3.7 µM,3%
same,growth inhibition,[2]; at 11.0 µM,8%
same,growth inhibition,[2]; at 33.0 µM,10%
same,growth inhibition,[2]; at 100.0 µM,9%
same,growth inhibition,[3]; at 1.2 µM,0%
same,growth inhibition,[3]; at 3.7 µM,-1%
same,growth inhibition,[3]; at 11.0 µM,1%
same,growth inhibition,[3]; at 33.0 µM,-4%
same,growth inhibition,[3]; at 100.0 µM,-35%
same,growth inhibition,[4]; at 1.2 µM,0%
same,growth inhibition,[4]; at 3.7 µM,0%
same,growth inhibition,[4]; [16],13%
same,growth inhibition,[4]; at 11.0 µM,0%
same,growth inhibition,[4]; at 33.0 µM,1%
same,growth inhibition,[4]; [17],-8%
same,growth inhibition,[4]; at 50.0 µM,-8.9%
same,growth inhibition,[4]; at 100.0 µM,-2%
same,growth inhibition,[5]; at 1.2 µM,-3%
same,growth inhibition,[5]; at 3.7 µM,-2%
same,growth inhibition,[5]; [16],-3%
same,growth inhibition,[5]; at 11.0 µM,-2%
same,growth inhibition,[5]; at 33.0 µM,-4%
same,growth inhibition,[5]; [17],0%
same,growth inhibition,[5]; at 50.0 µM,2.3%
same,growth inhibition,[5]; at 100.0 µM,-6%
same,growth inhibition,[6]; at 1.2 µM,-1%
same,growth inhibition,[6]; at 3.7 µM,1%
same,growth inhibition,[6]; at 11.0 µM,5%
same,growth inhibition,[6]; at 33.0 µM,5%
same,growth inhibition,[6]; at 100.0 µM,4%
same,growth inhibition,[7]; [16],6%
same,growth inhibition,[7]; [17],-1%
same,growth inhibition,[7]; at 50.0 µM,-3.05%
same,growth inhibition,[8]; at 1.2 µM,3%
same,growth inhibition,[8]; at 3.7 µM,3%
same,growth inhibition,[8]; at 11.0 µM,1%
same,growth inhibition,[8]; at 33.0 µM,-6%
same,growth inhibition,[8]; at 100.0 µM,-7%
same,growth inhibition,[9]; [16],-5%
same,growth inhibition,[9]; [17],-8%
same,growth inhibition,[9]; at 50.0 µM,2.3%
same,growth inhibition,[10]; at 1.2 µM,25%
same,growth inhibition,[10]; at 3.7 µM,35%
same,growth inhibition,[10]; [16],54%
same,growth inhibition,[10]; at 11.0 µM,51%
same,growth inhibition,[10]; at 33.0 µM,68%
same,growth inhibition,[10]; [17],74% (active)
same,growth inhibition,[10]; at 50.0 µM,87.2% (active)
same,growth inhibition,[10]; at 100.0 µM,75% (active)
same,growth inhibition,[11]; at 1.2 µM,-1%
same,growth inhibition,[11]; at 3.7 µM,-2%
same,growth inhibition,[11]; at 11.0 µM,-1%
same,growth inhibition,[11]; at 33.0 µM,-5%
same,growth inhibition,[11]; at 100.0 µM,-6%
same,growth inhibition,[12]; at 1.2 µM,0%
same,growth inhibition,[12]; at 3.7 µM,0%
same,growth inhibition,[12]; at 11.0 µM,-4%
same,growth inhibition,[12]; at 33.0 µM,-73%
same,growth inhibition,[12]; at 100.0 µM,-6%
same,growth inhibition,[13]; at 1.2 µM,-1%
same,growth inhibition,[13]; at 3.7 µM,-1%
same,growth inhibition,[13]; at 11.0 µM,-1%
same,growth inhibition,[13]; at 33.0 µM,-3%
same,growth inhibition,[13]; at 100.0 µM,-4%
same,growth inhibition,[14]; [16],-4%
same,growth inhibition,[14]; [17],5%
same,growth inhibition,[14]; at 50.0 µM,-2.1%
same,growth inhibition,[15]; at 1.2 µM,-1%
same,growth inhibition,[15]; at 3.7 µM,2%
same,growth inhibition,[15]; at 11.0 µM,1%
same,growth inhibition,[15]; at 33.0 µM,-1%
same,growth inhibition,[15]; at 100.0 µM,-5%
